# Screens: PubChem BioAssay, several laboratories
# This is a sample that favours compounds with a hit; in the whole collection about 1.2% have one here.
# Y pestis TopoI = Yersinia pestis topoisomerase I inhibitors, primary screen, biochemical, cleavage product accumulation, plate reader, single point; hit rate 0.064% among 360,000; activity, % at 10 µM; DNA topoisomerase I (Yersinia pestis CO92); Y. pestis Topo-I cleavage product accumulation; AID 504884, 2011; in the data active = activity above about 50%, passing the limit was not always enough
# TcdB inh = TcdB glycohydrolase inhibitors, primary screen, biochemical, single point, plate reader | Toxin B (Clostridioides difficile), P18177 | TcdB glycohydrolase enzymatic assay | inhibition, % at 9.99 µM | hit rate 0.24% among 350,000 | AID 652162, 2013; in the data active = inhibition above about 10%
# PfHsp40 yeast = rescue of yeast from PfHsp40 toxicity, primary screen, S. cerevisiae, ATP luminescence | hit rate 0.68% among 340,000 | S. cerevisiae expressing PfHsp40, growth rescue | growth rescue, % at 12.5 µM | AID 504582, 2011; in the data active = growth rescue above about 28%, passing the limit was not always enough;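 also: yeast W303a lacking pdr1 and pdr3 grown in galactose medium; growth measured after three days at 30 °C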
# BH1578 lux ind = inducers of Vibrio cholerae quorum light production without autoinducers, primary screen, BH1578 luxS cqsA deficient, single point; V. cholerae BH1578 lux reporter, luminescence, 6 h; activation, % at 18.7 µM; hit rate 0.16% among 350,000; in the data active = activation mostly above about 9.7%, no sharp cut-off
# VHR inh abs = VHR1 phosphatase inhibitors, primary screen, biochemical, absorbance, uHTS; recombinant VHR phosphatase, pNPP absorbance; Dual specificity protein phosphatase 3 (Homo sapiens), P51452; AID 1654, 2009; hit rate 0.52% among 290,000; inhibition, % at 13.3 µM; in the data active = inhibition above about 50%
# Mtb BioA inh = M. tuberculosis BioA enzyme inhibitors, primary screen, biochemical, plate reader, single point, HTS | 7,8-diaminopelargonic acid synthase BioA (Mycobacterium tuberculosis) | purified M. tuberculosis BioA enzyme | inhibition, % at 9.99 µM | hit rate 0.096% among 360,000 | AID 602481, 2012; in the data active = inhibition above about 40%
# Numbers without * were called inactive; i = inactive; · = not tested or not shown.
SMILES,Y pestis TopoI,TcdB inh,PfHsp40 yeast,BH1578 lux ind,VHR inh abs,Mtb BioA inh
COc1ccc(-c2cc(C(=O)Nc3cc(C)nn3-c3ccccc3)no2)cc1,3.8,·,-0.5,-0.2,10.3,0.4
O=C(O)CC/C(=N/Nc1ccc([N+](=O)[O-])cc1)C(=O)O,5.3,-0.4,134.7*,-0.2,-4.3,·
Cc1nc(Sc2ccccc2)c(C#N)c(C)c1[N+](=O)[O-],8.6,0.3,26.7*,-1.6,-0.3,1.9
Cc1cccc(-n2c(SCC(=O)NCc3ccc4c(c3)OCO4)nc3ccccc3c2=O)c1,11.4,0.5,-0.8,-0.4,4.4,·
Nc1ccc2c(c1)C/C(=C/c1ccco1)C2=O,-19.6,·,0.2,-0.3,71.8*,·
O=C1CC2(CCN(C(=O)C3CC(=O)N(c4ccccc4)C3)CC2)Oc2ccccc21 (stereo not drawn),12.7,1.0,-1.8,i,·,28.5
Cn1c(=O)c2c(nc(SCc3cc4c(cc3Cl)OCO4)n2C)n(C)c1=O,·,·,·,·,24.4,·
N/C(Cc1ccc(Cl)cc1Cl)=N\OC(=O)c1ccccc1F,5.0,0.1,155.8*,-0.3,4.5,·
OC(COc1ccccc1)CN1CCN(c2ccccc2)CC1 (stereo not drawn),4.4,0.1,0.0,-0.8,·,0.0
CC(C)CCn1c(=O)[nH]c2ccccc21,1.3,1.5,-1.4,-0.3,12.5,1.2
COc1cccc(N2CC(C(=O)N3CCC4(CC3)CC(=O)c3ccccc3O4)CC2=O)c1 (stereo not drawn),217.2*,2.4,-0.1,i,·,14.3
CCCCOC(=O)Nc1nnc(/C=C/c2ccc(OC)cc2)s1,53.3*,-1.0,-1.1,-0.4,0.1,·
CCCCOC(=O)C1=C(C)Nc2ncnn2C1c1ccc(OCC)c(OC)c1 (stereo not drawn),17.8,·,-1.0,-0.2,22.4,2.2
O=S(=O)(c1ccc(Cl)cc1)N1CCC2(CC1)OCCN2S(=O)(=O)c1cccs1,11.7,1.7,54.5*,5.3,·,·
Cc1ccc(NC(=O)C(CC(C)C)NC(N)=O)cc1Cl (stereo not drawn),-8.0,0.4,-1.5,-2.7,7.8,·
COc1cccc(/C=C/c2ccc3cccc(O)c3n2)c1,10.9,-0.3,35.1*,-0.4,9.6,-1.4
C[C@H](CO)N1C[C@H](C)[C@@H](CN(C)CC2CCCCC2)Oc2c(NC(=O)C3CC3)cccc2C1=O,13.8,0.3,0.6,-2.1,·,-2.4
O=C(O)/C(=C\c1ccc(-c2ccc(F)cc2)o1)c1ccccc1,12.9,0.1,36.6*,-0.5,13.2,·
S=C(Nc1ccc(Cl)cc1)Nc1cccc2cnccc12,-9.4,0.2,105.2*,-2.0,0.1,·
CNc1ncnc2sc(-c3ccccc3)cc12,4.4,0.7,3.5,1.1,51.9*,1.1
O=c1c2ccccc2nc(-c2ccc(-c3ccccc3)cc2)n1-c1ccncc1,13.3,0.1,340.6*,-5.9,-0.1,1.6
CSc1ccc(COC(=O)c2cc([N+](=O)[O-])ccc2N2CCOCC2)cc1,16.1,0.1,-0.7,-1.8,·,·
Nn1c(SCc2ccccc2F)nnc1-c1ccccn1,1.2,13.7*,·,-0.6,12.8,0.4
COc1ccc(CCNS(=O)(=O)c2ccc(OC)c(OC)c2)cc1OC,9.6,0.6,-0.4,-0.3,23.4,0.4
O=C(Nc1ccc(Cl)cn1)Nc1ccccc1F,4.6,·,0.3,i,22.2,·
SMILES,Y pestis TopoI,TcdB inh,PfHsp40 yeast,BH1578 lux ind,VHR inh abs,Mtb BioA inh
C[C@@H]1CN([C@@H](C)CO)C(=O)c2cc(/C=C/c3ccccc3)cnc2O[C@@H]1CN(C)C(=O)Cc1ccccn1,·,2.7,·,·,·,-1.7
CC1CC(=O)N(c2ccc(NCCc3ccc(O)cc3)c([N+](=O)[O-])c2)C1=O (stereo not drawn),-1.9,12.1*,0.0,-0.2,11.6,4.4
CCC(C)c1ccc(S(=O)(=O)N2CC(=O)Nc3ccccc32)cc1 (stereo not drawn),-1.0,·,8.7,-0.5,-8.5,·
CCCCCCCCOC(=O)CCn1[nH]c(=O)c2ccccc2c1=O,5.3,·,199.6*,-1.5,20.5,-1.5
Cc1ccc(S(=O)(=O)CC(=O)c2ccccc2)cc1,-0.4,·,-0.5,i,-3.2,·
CCc1cccc(CC)c1NC(=O)c1cccc(N)c1,6.6,·,-0.3,-0.3,56.4*,0.3
Cn1c(SCC(=O)N2c3ccccc3Sc3ccc(Cl)cc32)nnc1-c1ccco1,10.0,0.8,36.2*,i,-8.8,-0.2
O=C(CC(=O)c1c(F)cccc1Cl)c1ccccc1O,-5.5,0.1,112.1*,-1.2,7.2,0.1
CCc1nnc(NC(=O)Nc2ccc(OC)cc2)s1,-5.5,·,1.6,-3.0,16.6,-1.7
Cn1c(NC2CCCCC2)c(N=O)c(=O)n(C)c1=O,-13.3,-0.1,-1.6,-0.3,-12.7,·
CCc1cccc(CC)c1NC(=O)c1ccccc1,5.0,1.0,-0.1,i,-2.1,·
COC(=O)/C(C#N)=C/N(C)C,3.6,-0.6,-1.1,-0.7,0.8,·
O=C(O)CN1C(=O)/C(=C\c2cc(Br)ccc2OCc2ccccc2Cl)SC1=S,-6.3,-2.1,0.5,-0.6,11.3,3.9
Cc1cccc(NC(=O)CCNC(=O)c2ccco2)c1,-2.6,-7.4,0.3,0.1,50.8*,·
CC(Oc1ccc(Cl)cc1)C(=O)NNC(=S)NC(=O)c1ccco1 (stereo not drawn),3.4,-0.4,68.3*,-0.2,2.6,0.3
C[C@H]1CN([C@@H](C)CO)C(=O)c2cccc(NC(=O)c3nc4ccccc4s3)c2O[C@@H]1CN(C)S(C)(=O)=O,·,0.0,·,·,·,-2.3
Cc1cc(C)c(S(=O)(=O)N2CCCC(C(=O)N3CCOCC3)C2)c(C)c1 (stereo not drawn),14.4,1.2,1.0,0.2,10.1,1.8
Cc1ccc(S(=O)(=O)/N=c2\sccn2C)cc1,3.4,·,0.3,46.1*,4.9,-1.4
ON=C1c2ccccc2-c2ccc(O)cc21,-1.5,15.3*,6.6,2.2,·,·
Cc1ccc(OCCOCCN2CCCC2)c(Br)c1,3.2,0.0,-0.3,-0.3,58.7*,-2.0
O=C(c1ccc2c(c1)N(Cc1ccccc1F)C(=O)c1ccccc1S2)N1CCOCC1,·,10.1*,·,·,-8.8,·
CCOC(=O)c1c(NC(C)=O)sc2c1CCC(C=NCCCN(CC)CC)=C2Sc1ccccc1,13.8,·,3.8,20.0*,·,-2.0
CCOC(=O)N1CCN(C(=S)NC(=O)c2cccc(OC)c2)CC1,-5.8,-0.4,-1.2,i,·,-1.0
